# From PubChem BioAssay (NCI)
# Compounds without any hit were thinned out: in the full panel of roughly 79,000, 15% have a hit. A number with no mark means an inactive call. Active and inactive are the calls of the source. Cut-off read from the data, not from the text of the source: active = growth inhibition above about 70%; inactive = the rest.
# Key:
# [1] = NCI Yeast Anticancer Drug Screen. Data for the rad50 strain (AID 155);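 note: 0% = growth of vehicle-only cultures of the same strain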; conditions: S. cerevisiae rad50 strain growth inhibition; at 50.0 µM; active compounds read high
# In short: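 Cells are treated with compound, grown, and their growth is then scored against vehicle-only cultures of the same repair-deficient yeast strain.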
# [2] = NCI Yeast Anticancer Drug Screen. Data for the mec2-1 strain (AID 157); conditions: S. cerevisiae mec2-1 strain, at 50.0 µM, active compounds read high
# In short: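 Yeast mec2-1 mutant treated with compound. Readout: growth inhibition vs vehicle controls.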
# [3] = NCI Yeast Anticancer Drug Screen. Data for the sgs1 mgt1 strain (AID 161);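 note: 0% = growth of cultures given vehicle only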; conditions: S. cerevisiae sgs1 mgt1 strain, at 50.0 µM, active compounds read high
# In short: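 Genetically altered yeast, compound exposure, growth inhibition relative to vehicle.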
# [4] = NCI Yeast Anticancer Drug Screen. Data for the cln2 rad14 strain (AID 165);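 note: 0% = growth equal to vehicle treated cultures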; conditions: S. cerevisiae cln2 rad14 strain, at 50.0 µM, active compounds read high
# In short: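 cln2 rad14 yeast strain; compound exposure; growth inhibition read vs vehicle controls.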
# [5] = NCI Yeast Anticancer Drug Screen. Data for the bub3 strain (AID 167); conditions: S. cerevisiae bub3 mutant strain, at 50.0 µM, active compounds read high
# In short: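 Part of a panel of yeast mutants defective in DNA damage repair or cell cycle regulation. Each strain is grown with compound, and inhibition is calculated relative to solvent-treated cultures.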
# [6] = NCI Yeast Anticancer Drug Screen. Data for the mlh1 rad18 strain (AID 175); conditions: S. cerevisiae mlh1 rad18 strain growth inhibition; at 50.0 µM; active compounds read high
# In short: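 Yeast w/ defined DNA-repair lesions; compound exposure; growth vs vehicle controls → % inhibition.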
SMILES,growth inhibition [1],growth inhibition [2],growth inhibition [3],growth inhibition [4],growth inhibition [5],growth inhibition [6]
Cc1ccc(S(=O)(=O)N/N=C/C(C)(c2ccccc2)c2ccccc2)cc1,70.9% (active),52%,69.3%,40.2%,15.8%,47.8%
CCC(C)(S)CN (stereo unspecified),-1.55%,-2.55%,-7.35%,-37.5%,-11.4%,-1.55%
O=C1NC(=NC2CCCCC2)C2(CCN(CCCC3(c4ccc(F)cc4)OCCO3)CC2)N1c1ccccc1,-18.8%,-17.2%,-6.3%,5%,-5%,-1.45%
CC(=O)Nc1cc(C(C)=O)ccc1O,0.95%,-0.5%,-3.95%,-32.7%,-14%,6.6%
CN(C)C(=O)NNC(=O)N(C)C,1.75%,20.5%,12.8%,-22.5%,6.85%,-0.7%
CCCCCCCCCCCCCCCCCC(=O)N1CC[N+](C)(C)CC1,99.7% (active),99.7% (active),99.7% (active),99% (active),99.3% (active),99.5% (active)
CCOc1cc(=O)cc2n(-c3cc(OCC)c(OC)c(OCC)c3)c3ccccc3nc1-2,38%,11.7%,23.6%,21.9%,-1.4%,-1.2%
NC(N)=NCC1CCCCCCN1 (stereo unspecified),-9.2%,-20.7%,-21.1%,18.6%,-12.6%,12.9%
COC1O[C@H]2CCN(C(=O)OCc3ccccc3)[C@H]2[C@H]1OCc1ccccc1 (stereo partly specified),19.8%,-11.6%,20.2%,4.05%,28.6%,44.5%
CCOC(=O)C(NC(C)=O)C(O)c1ccccc1 (stereo unspecified),-8.85%,-16.2%,-2%,-24.6%,-37.4%,-9.95%
O=C(O)c1ccc(C(=O)O)c(C(=O)O)c1.[NH-]C1CCCCC1[NH-].[Pd+2],11.1%,5.2%,7.9%,10.6%,3.95%,9.65%
CC1(C)OC2COC3(COC(C)(C)O3)C(O)C2O1 (stereo unspecified),-9.05%,0.2%,4.15%,-3.7%,-6.2%,-24.8%
NC1=C(O)C(=O)C(c2ccccc2)O1 (stereo unspecified),-29.2%,-12.2%,-4.15%,-24.2%,-8.9%,2.5%
CC(=O)Nc1ccc2c([N+](=O)[O-])cccc2c1-c1c(NC(C)=O)ccc2c([N+](=O)[O-])cccc12,44.2%,10.8%,35.4%,10.8%,5.55%,30.4%
O=C1CCCC2=C1C(c1ccccc1)/C(=N/O)O2 (stereo unspecified),14.6%,-11.2%,-4.45%,-12.1%,8%,16.1%
COc1cc(C2(C)OC(=O)c3ccccc32)c(OC)c2ccccc12 (stereo unspecified),27.9%,2.3%,30.4%,31.3%,30.9%,14.2%
COC(=O)N1C2c3ccccc3C(c3ccccc32)N1C(=O)OC,6%,21.5%,11.3%,-54.8%,32.8%,33.8%
Cc1ccc(N=Nc2ccc(C)cc2NC(=S)Nc2ccccc2)cc1,-11.2%,-0.95%,-12.3%,-20.9%,7.7%,-8.75%
O=C(CC(O)(C(F)(F)F)C(F)(F)F)c1cccs1,3.65%,15.4%,3.75%,-34.9%,-5.15%,7.5%
CC(=O)C1CCC2C3CC=C4CC(O)C=CC4(C)C3CCC12C (stereo unspecified),7.6%,22.1%,11.2%,-1.65%,5.1%,17.9%
CSc1ccc2c(c1)Cc1cc(NC(C)=O)ccc1-2,8.8%,-9.05%,-4.25%,-12.3%,-11.8%,1.05%

SMILES,growth inhibition [1],growth inhibition [2],growth inhibition [3],growth inhibition [4],growth inhibition [5],growth inhibition [6]
COc1cccc2c1[C@]1(O)C(O)CCCC21 (stereo partly specified),-43.6%,-6.6%,-60.6%,5.95%,-31.9%,-35.7%
CC(O)COc1ccc(OCc2ccccc2)cc1 (stereo unspecified),26.6%,34.6%,49.9%,10.2%,46.5%,33.9%
Cc1cc(N=Nc2ccc(N=Nc3ccc(S(=O)(=O)O)cc3)cc2)cc(C(=O)O)c1O,12%,-9.4%,-2.85%,-8%,-19.7%,4.25%
NC(=O)c1ncn2c(=O)n(CCl)nnc12,57.4%,81.6% (active),29.6%,45.5%,57.5%,83.5% (active)
COCCCN1C(=O)C2c3[nH]c4ccccc4c3C3CCC(C(C)(C)C)CC3C2C1=O (stereo unspecified),34.9%,8.55%,21.9%,45.4%,35.1%,49.5%
O=C1CC(c2ccccc2)C(c2ccccc2)C1C(=O)OC1CCCCC1 (stereo unspecified),0.5%,2.85%,0.65%,-62.5%,0.55%,-15.4%
Brc1ccc(/C=C/c2ccnnc2)cc1,41.5%,33.8%,34.6%,25.5%,47.7%,34.4%
C=CC[N+](CC)(CC)CC,12.3%,-0.45%,2.35%,12.3%,19.4%,13.3%
NNC(=O)N/N=C(\CBr)c1ccc(Cl)cc1,-2.35%,-0.45%,6.9%,-47.6%,3.95%,4.35%
COc1cc2c3c(c1)nc(C)n3C(=O)C(C)S2 (stereo unspecified),-26.8%,-46.9%,-22.9%,12.3%,11.3%,-22%
Fc1ccccc1/C=C/c1cnnc2ccccc12,19.9%,11.1%,16.1%,-20.4%,5.2%,3.15%
CCOc1ccc(N=Nc2c(C)nn(C(N)=S)c2OCC)cc1,-54.6%,-21.6%,11.6%,-38.5%,-5.25%,-7.35%
O=C1CS/C(=N/C(=O)Nc2ccc(Cl)cc2)N1,-1.9%,32.5%,16.1%,-9.55%,-6.95%,14.5%
CC(=O)c1ccc(C)c([N+](=O)[O-])c1,-13.2%,-5.65%,-11.6%,-48.1%,-7.15%,-0.6%
Fc1cccc(Cl)c1/C=N\N=C1c2ccccc2-c2ccccc21,-8.1%,21.9%,-22.4%,-20.1%,-57.8%,-15.8%
CC(O)C1OC(=O)C(O)C1O (stereo unspecified),-0.75%,4.95%,-14.8%,-5.9%,5.95%,-6.05%
COc1ccc(NC(=O)CC(=O)NN)cc1,-5.4%,-0.05%,3.4%,-1.5%,-9.55%,9.2%
CC(=O)O[C@]12CCCCCC1C1(O)C(O)CCCC[C@H]12 (stereo partly specified),10.2%,-23.6%,-21.2%,4.45%,-10.3%,-16.4%
O=C(Nc1cccc2ccccc12)c1ccccc1,18.4%,-38.2%,-0.25%,-37.2%,-9.45%,19.4%
C=C(Cl)C(=C)CCC(Cl)C(C)C (stereo unspecified),-6.15%,-9.4%,1.6%,20.6%,0.25%,0.55%
